Bioassay records (PubChem)
Most compounds without a hit are left out; they make up all but 4.3% or so of the library.
Peg3 prom inh = Peg3 promoter-driven luciferase inhibitors, primary screen, cell-based, HeLa, luciferase luminescence; HeLa PEG-Prom luciferase reporter, overnight; inhibition, % at 20 µM; 360,000 compounds, 1.7% hits;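 active = inhibition of at least 50% at 20 µM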
CF NFkB block = inhibitors of PAF-induced NF-kB signaling, primary screen, cell-based, GFP fluorescence, uHTS | KKLEB NF-kB-GFP reporter, GFP fluorescence overnight | 360,000 compounds, 0.86% hits | inhibition, % at 5 µM;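 active = at least 50% inhibition at 5 µM, scaled per plate between neutral and stimulator controls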;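 also: PAF is a Pseudomonas aeruginosa culture filtrate used as stimulus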
CHOP inhibitor = inhibitors of CHOP promoter induction, primary screen, cell-based, unfolded protein response, luciferase reporter; CHO-K1 CHOP-promoter luciferase, tunicamycin-induced, 15-18 h; inhibition, % at 10 µM; 220,000 compounds, 3.8% hits; AID 2732, 2010;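 active = compounds that reduced the stress-induced luciferase reporter signal by more than about 70% of percent inhibition, limit read from the data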
MITF TRPM1 inh = inhibitors of MITF-dependent TRPM1 promoter reporter, primary screen, cell-based, SK-MEL-5, single point, luciferase. 330,000 compounds, 0.83% hits. inhibition, % at 12.5 µM. SK-MEL-5 TRPM1 promoter luciferase, 24 h;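 active = mean inhibition across replicates of 60% or more, whatever share of single replicates reaches that level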
HIF-2a block = HIF-2a reporter inhibitors, primary screen, luminescence, 786-0 RCC cells; AID 624352, 2012; 360,000 compounds, 0.72% hits; inhibition, % at 18.8 µM; 786-0 RCC cells HIF-2a reporter, luciferase luminescence, overnight;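 active = inhibition of the luminescence signal of 40% or more relative to plate controls, in a single-dose primary screen at 18.75 µM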
KKLEB tox = cytotoxicity in KKLEB CF airway cells, primary screen, cytotoxicity control for CF NF-kB inhibitor project, cell-based, uHTS, fluorescence assay plates; activity change (cytotoxicity), % at 5 µM; 360,000 compounds, 0.36% hits; KKLEB CF airway cells viability, ATPlite luminescence, overnight; active compounds read low; cells stimulated with P. aeruginosa culture filtrate;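 active = corrected activity change at or below -50% at 5 µM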
Of the large screens only hits and unclear results are named; the others gave an inactive call.

Oc1c(CN2CCCCC2)cc(COCc2ccccc2)c2cccnc12	Peg3 prom inh 76, MITF TRPM1 inh 88 (no result: CHOP inhibitor)
N#C/C(=C\c1ccc(OCC(N)=O)cc1)S(=O)(=O)c1ccccc1	none
O=C(CC1Sc2ccccc2NC1=O)c1ccc(Br)cc1 (stereo unspecified)	CHOP inhibitor 72
CCOc1ccc(NC(=O)C(CC)NC(=O)c2ccccc2CO)cc1 (stereo unspecified)	CHOP inhibitor 76.1
Cc1ccc(S(=O)(=O)N2C[C@]3(O)C[C@@H]4C(=O)N(c5ccccc5)C(=O)[C@@H]4C[C@]3(OC(=O)Nc3c(C)noc3C)C2)cc1	none (no result: CHOP inhibitor, MITF TRPM1 inh)
CCOC(=O)c1c2c(n(Cc3ccccc3)c1C)C(=O)C(=O)c1ccccc1-2	Peg3 prom inh 93, CF NFkB block 61, HIF-2a block 89, KKLEB tox -75 (no result: CHOP inhibitor, MITF TRPM1 inh)
CCCC(=O)Nc1nc(C)c(-c2csc(Nc3ccc(Cl)cc3)n2)s1	none
CCOc1ccc(CN(C)c2ccc(S(=O)(=O)N3CCN(C)CC3)cc2[N+](=O)[O-])cc1OC	none (no result: CHOP inhibitor, MITF TRPM1 inh)
CCOc1ccc(OCc2cccc(C(=O)Nc3ccc(CN4CCCCC4)cc3)c2)cc1	Peg3 prom inh 50
CSc1ccc(S(=O)(=O)NCc2ccccc2Cl)cc1	none
CCOc1ccc(OCCC(=O)Nc2ccc(N3CCOCC3)cc2N2CCOCC2)cc1	none (no result: CHOP inhibitor, MITF TRPM1 inh)
CCOC(=O)CSc1nc2c([nH]c3ccccc32)c(=O)n1C	CHOP inhibitor 76
Cn1c(CC(=O)Nc2ccccc2)c(Sc2ccccc2)c2ccccc21	none
Cc1c(Cl)cccc1N1C(=O)CC(Sc2ccccc2N)C1=O (stereo unspecified)	none (no result: CHOP inhibitor, MITF TRPM1 inh)
O=C(CN1CCN(c2ccccc2O)CC1)Nc1cc([N+](=O)[O-])ccc1Cl	CHOP inhibitor 83
CCOC(=O)c1c(C)[nH]c(C(=O)COC(=O)c2ccccc2NC(=O)c2ccco2)c1C	none
CN(c1ccccc1)C(c1ccc(F)cc1)c1nnnn1C1CCCC1 (stereo unspecified)	none
CCn1c(-c2ccccc2)c(C(=O)CCl)c2ccccc21	CF NFkB block 106, CHOP inhibitor 105, MITF TRPM1 inh 73, KKLEB tox -102
CC(C)(C)c1ccc(C(=O)NCC(=O)OCC(=O)Nc2nc(-c3ccc(F)cc3)cs2)cc1	CHOP inhibitor 73
COc1ccc2oc(C(=O)N3CCc4ccccc43)c(C)c2c1	KKLEB tox -54.8 (no result: CHOP inhibitor)
O=C(NCCN1CCOCC1)c1ccc(NS(=O)(=O)c2cccc([N+](=O)[O-])c2)cc1	none (no result: CHOP inhibitor)
COC(=O)c1cc(NC(=O)c2ccc(Cn3cc(Cl)cn3)o2)cc(C(=O)OC)c1	none
O=c1ccn(C2CCCO2)c(=O)[nH]1 (stereo unspecified)	none (no result: CHOP inhibitor)
Cc1ccc(CN(CC(=O)NC2CCCC2)C(=O)c2csnn2)cc1	none (no result: CHOP inhibitor)
CSc1ccc(/C=C/C(=O)Nc2ccccc2)cc1	CHOP inhibitor 84
Cc1ccccc1OCCNC(=O)CSc1ccc(C(F)(F)F)cc1[N+](=O)[O-]	none
CCc1ccccc1S(=O)(=O)Cc1ccc(C(=O)NCc2ccc3c(c2)OCO3)o1	CHOP inhibitor 87.2 (no result: MITF TRPM1 inh)
Cc1ccc2nc(/C=C/c3cccc(F)c3)ccc2c1	CHOP inhibitor 96
Cc1cc(C(O)c2ncc(-c3ccccc3C)[nH]2)ccc1F (stereo unspecified)	none (no result: CHOP inhibitor, MITF TRPM1 inh)
Cc1ccccc1-n1ncc2c([N+](=O)[O-])cc([N+](=O)[O-])cc21	MITF TRPM1 inh 67
